Several values for one entry are separate records, joined by “and”; a condition that tells them apart may be missing. Identical values can stand only once. Inconclusive results are not listed. More than one record can exist for a structure, and the calls need not agree. Activity calls are given as the source filed them. Calls come from the whole dose curve; as a rule, active = well fitted curve in the direction sought with a large enough effect in the repeat runs; inconclusive = weak or mixed curves; inactive = no such curve, though single readings can be large; an effect the other way counts as inactive or inconclusive.

Potency, outcome and max response data for 13 molecules are collected here from PubChem BioAssay (Tox21).

The nature of test [1]: A CellTox Green Cytotoxicity Assay to monitor cytotoxicity in HEK293 cells - 40 hour (AID 1224871). Note: nearly all actives have a fitted effect of over 45% in size. Note: potency is the fitted concentration of half-maximal effect. A digest of the protocol:
(§1)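 Read-out: fluorescence of a cell-impermeant cyanine dye staining DNA of dead cells, proportional to cytotoxicity. HEK293, 600 cells/well with reagent, compound (23 nL DMSO) added after 5 h; reads at 0, 8, 16, 24, 32, 40 h.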

The nature of test [2]: qHTS RealTime-Glo MT Cell Viability Assay in HEK293 cells - 16 hour (AID 1224872). Note: top concentration of the series differs between compounds; nearly all actives have a fitted effect of over 50% in size. In short, it runs like this: (§2)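 Luminescence generated by NanoLuc from substrate produced by living HEK293 cells served as the viability signal. Each value reflects the reading at its stated time point during continuous 40 h compound exposure at 37 C.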
Background: Quantitative high-throughput screening tests each substance at several concentrations.

The nature of test [3]: qHTS RealTime-Glo MT Cell Viability Assay in HepG2 cells - 8 hour (AID 1224873). Note: nearly all actives have a fitted effect of over 55% in size. In short, it runs like this: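 Real-time viability: cells seeded at 600 per well together with NanoLuc and cell-permeant prosubstrate, compounds added after 5 h incubation. Luminescence tracked at 0, 8, 16, 24, 32 and 40 h of exposure.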
Test [4] is described as follows: qHTS RealTime-Glo MT Cell Viability Assay in HEK293 cells - 40 hour (AID 1224874). Note: nearly all actives have a fitted effect of over 50% in size. Note: potency is the fitted concentration of half-maximal effect. The settings on record: RealTime-Glo luminescence; max response: stronger effect = lower value. In short, it runs like this:
(§3)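 Luminescence readout at each listed time point; HEK293, 600 cells/well, RealTime-Glo MT reagent added with cells; compounds pinned (23 nL in DMSO) after 5 h at 37 C; continuous culture at 37 C.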

Test [5] in a line: A CellTox Green Cytotoxicity Assay to monitor cytotoxicity in HEK293 cells - 24 hour (AID 1224875). Note: series mostly up to about 77 µM; nearly all actives have a fitted effect of over 45% in size. A digest of the protocol: as §1
The nature of test [6]: A CellTox Green Cytotoxicity Assay to monitor cytotoxicity in HepG2 cells - 16 hour (AID 1224876). Note: nearly all actives have a fitted effect of over 45% in size. A digest of the protocol: (§4)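 HepG2, 600 cells/well premixed w/ CellTox Green; 5 h settle, 37 C/5% CO2; pintool cpd add (DMSO); 37 C, 40 h; fluorescence read at 0, 8, 16, 24, 32, 40 h.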
A short description of test [7]: qHTS RealTime-Glo MT Cell Viability Assay in HepG2 cells - 32 hour (AID 1224877). Note: nearly all actives have a fitted effect of over 55% in size. A digest of the protocol: (§5)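 Tox21 10K library screened in qHTS format on HepG2 cells carrying RealTime-Glo reagents. Compounds were added after a 5 h preincubation, and the luminescent signal from continuous culture was measured repeatedly during 40 h treatment.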
The nature of test [8]: A CellTox Green Cytotoxicity Assay to monitor cytotoxicity in HepG2 cells - 24 hour (AID 1224878). Note: nearly all actives have a fitted effect of over 45% in size. Note: potency is the fitted concentration of half-maximal effect. A digest of the protocol:
as §4

Test [9] is described as follows: A CellTox Green Cytotoxicity Assay to monitor cytotoxicity in HepG2 cells - 40 hour (AID 1224879). Note: nearly all actives have a fitted effect of over 40% in size. Note: potency is the fitted concentration of half-maximal effect. In short, it runs like this:
as §4

Test [10] is described as follows: qHTS RealTime-Glo MT Cell Viability Assay in HEK293 cells - 0 hour (AID 1224880). Note: nearly all actives have a fitted effect of over 45% in size. Note: potency is the fitted concentration of half-maximal effect. In short, it runs like this: as §3
Test [11] can be described thus: A CellTox Green Cytotoxicity Assay to monitor cytotoxicity in HEK293 cells - 32 hour (AID 1224881). Note: nearly all actives have a fitted effect of over 40% in size. In short, it runs like this:
as §1

The nature of test [12]: A CellTox Green Cytotoxicity Assay to monitor cytotoxicity in HepG2 cells - 0 hour (AID 1224882). Note: nearly all actives have a fitted effect of over 35% in size. In short, it runs like this:
as §4

Test [13] in a line: A CellTox Green Cytotoxicity Assay to monitor cytotoxicity in HepG2 cells - 32 hour (AID 1224883). Note: nearly all actives have a fitted effect of over 50% in size. Note: potency is the fitted concentration of half-maximal effect. A digest of the protocol: as §4
Test [14] in a line: A CellTox Green Cytotoxicity Assay to monitor cytotoxicity in HEK293 cells - 8 hour (AID 1224884). Note: nearly all actives have a fitted effect of over 35% in size. In short, it runs like this:
as §1

The nature of test [15]: qHTS RealTime-Glo MT Cell Viability Assay in HepG2 cells - 16 hour (AID 1224885). Note: nearly all actives have a fitted effect of over 50% in size. In short, it runs like this:
as §5

Test [16] in a line: qHTS RealTime-Glo MT Cell Viability Assay in HEK293 cells - 24 hour (AID 1224886). Note: nearly all actives have a fitted effect of over 50% in size. Note: potency is the fitted concentration of half-maximal effect. In short, it runs like this: as §2
Test [17] in a line: A CellTox Green Cytotoxicity Assay to monitor cytotoxicity in HEK293 cells - 16 hour (AID 1224888). Note: nearly all actives have a fitted effect of over 35% in size. In short, it runs like this: as §1
The nature of test [18]: qHTS RealTime-Glo MT Cell Viability Assay in HepG2 cells - 0 hour (AID 1224889). Note: nearly all actives have a fitted effect of over 50% in size. Note: potency is the fitted concentration of half-maximal effect. A digest of the protocol:
as §5

Test [19] can be described thus: A CellTox Green Cytotoxicity Assay to monitor cytotoxicity in HepG2 cells - 8 hour (AID 1224890). Note: nearly all actives have a fitted effect of over 45% in size. A digest of the protocol: as §4
Test [20] in a line: qHTS RealTime-Glo MT Cell Viability Assay in HEK293 cells - 8 hour (AID 1224887). In short, it runs like this:
as §3
% is set by controls: 0 for no effect and ±100 for the full control effect.

Consider `CCc1cc(C(N)=S)ccn1`, for which the Potency entry in test [1], in test [2], in test [5], in test [6], in [8] and in test [9] was “inactive” in each case. The Potency result in [10], in test [11], in test [12], in [13], in test [14] and in [15] was “inactive” throughout. Moreover, the Potency entry in test [16], in [17], in test [18] and in [19] was “inactive” in each case. Besides, the molecule was classed as inactive in test [3] and in [7]. Also, the max response in test [4] was 1.51% (inactive) and 1.72% (inactive) and 1.47% (inactive).

For `CC(=O)OC/C=C(C)/C=C/C=C(C)/C=C/C1=C(C)CCCC1(C)C`, the Potency entry in test [1], in test [2], in [5], in test [6], in [8] and in test [9] was “inactive” each time. Further, the Potency entry in test [10], in test [11], in [12], in test [13], in [14] and in [15] was “inactive” throughout. Further, the Potency result in test [16], in [17], in test [18] and in [19] was “inactive” each time. Besides, the outcome in test [3] and in test [7] was inactive. In addition, in test [4], the max response is -17.8% (inactive) and 3.29% (inactive) and 17.2% (inactive).

With `CCCCCCCCOc1ccc(C(=O)c2ccccc2)c(O)c1`, the Potency entry in [1], in test [2], in [5], in test [6], in test [8] and in test [9] was “inactive” throughout. Further, the Potency entry in test [10], in [12], in test [13], in test [14], in [15] and in test [16] was “inactive” each time. The Potency entry in test [20], in [17], in test [18] and in [19] was “inactive” in each case. Moreover, the molecule was called inactive in test [3] and in [7]. In [4], the max response is -20.9% (inactive) and 7.71% (inactive) and 4.9% (inactive).

For the molecule `Oc1cccc(O)c1`, the Potency entry in test [1], in [2], in [5], in test [6], in [8] and in [9] was “inactive” in each case. Also, the Potency result in test [10], in [11], in [12], in test [13], in test [14] and in test [15] was “inactive” each time. The Potency result in test [16], in [17], in [18] and in test [19] was “inactive” throughout. Moreover, the molecule was called inactive in [3] and in test [7]. Also, the max response in test [4] was -0.181% (inactive) and -6.38% (inactive) and 1.58% (inactive).

As for `CC(=O)c1ccc(S(=O)(=O)NC(=O)NC2CCCCC2)cc1`, the Potency result in [1], in test [2], in test [5], in [6], in test [8] and in test [9] was “inactive” in each case. For the same molecule, the Potency entry in [10], in test [12], in test [13], in [14], in test [15] and in [16] was “inactive” each time. Moreover, the Potency entry in test [20], in test [17], in test [18] and in [19] was “inactive” each time. The call in test [3] and in [7] was inactive. The max response in [4] was 0.507% (inactive) and 8.7% (inactive) and 3.73% (inactive).

As to `COc1cc(C=O)ccc1O`, the Potency result in [1], in test [2], in test [5], in test [6], in [8] and in test [9] was “inactive” each time. In addition, the Potency result in test [10], in [11], in test [12], in test [13], in [14] and in test [15] was “inactive” each time. For the same molecule, the Potency entry in test [16], in test [17], in test [18] and in test [19] was “inactive” each time. The outcome in test [3] and in test [7] was inactive. Further, the max response in [4] was 0.342% (inactive) and 3.21% (inactive) and 2.85% (inactive).

In the case of `CC(C)CC(C)CC(O)CC(C)C` (configuration not stated), the Potency entry in [1], in test [2], in [5], in test [6], in test [8] and in test [9] was “inactive” throughout. Further, the Potency result in [10], in test [12], in test [13], in [14], in [15] and in [16] was “inactive” throughout. Besides, the Potency result in test [20], in [17], in test [18] and in [19] was “inactive” in each case. The call in [3] and in test [7] was inactive. For the same molecule, the max response in test [4] is -0.631% (inactive) and 5.18% (inactive).

`Cc1c(N(C)CS(=O)(=O)O)c(=O)n(-c2ccccc2)n1C`: the Potency result in test [1], in [2], in [5], in test [6], in [8] and in [9] was “inactive” throughout. The Potency entry in [10], in test [11], in test [12], in test [13], in test [14] and in test [15] was “inactive” in each case. The Potency entry in test [16], in test [17], in [18] and in test [19] was “inactive” throughout. Also, the molecule was called inactive in test [3] and in [7]. In addition, the max response in test [4] is -0.4% (inactive) and 7.69% (inactive).

For the molecule `CC1=NN(c2ccccc2)C(=O)C1`, the Potency entry in test [1], in test [2], in test [5], in test [6], in test [8] and in test [9] was “inactive” throughout. In addition, the Potency entry in test [10], in test [11], in [12], in test [13], in test [14] and in test [15] was “inactive” each time. The Potency result in [16], in test [17], in test [18] and in test [19] was “inactive” in each case. Also, the molecule was called inactive in test [3] and in test [7]. In test [4], the max response was -0.0619% (inactive) and 3.79% (inactive) and -1.74% (inactive).

Consider `C[C@]12C[C@H](O)[C@H]3[C@@H](CCC4=CC(=O)CC[C@@]43C)[C@@H]1CC[C@@H]2C(=O)CO`, for which the Potency entry in test [1], in [2], in test [5], in test [6], in test [8] and in [9] was “inactive” in each case. In addition, the Potency result in test [12], in test [13], in test [14], in [15], in test [16] and in [20] was “inactive” each time. The Potency result in test [17] and in [19] was “inactive” throughout. The molecule was classed as inactive in test [3] and in test [7]. Further, the max response in [4] is -9.57% (inactive). The Potency in test [10] was 13.8 µM (active); in test [18], 9.79 µM (active) and 3.47 µM (active) and 9.52 µM (active).

For the molecule `N[C@@H](Cc1c[nH]c2ccccc12)C(=O)O`, the Potency entry in [1], in test [2], in test [5], in test [6], in [8] and in test [9] was “inactive” in each case. Besides, the Potency result in [10], in test [11], in test [12], in test [13], in test [14] and in [15] was “inactive” in each case. Also, the Potency entry in [16], in test [17], in [18] and in test [19] was “inactive” throughout. Besides, the outcome in [3] and in test [7] was inactive. Moreover, the max response in [4] was 11.5% (inactive).

For the molecule `C#C[C@]1(O)CC[C@H]2[C@@H]3CCc4cc(O)ccc4[C@H]3CC[C@@]21C`, the Potency in test [1] is 12.2 µM (active) and inactive; in [4] it was 6.87 µM (active) and 21.9 µM (active); in [8], 43.3 µM (active) and 6.7 nM (active); in test [9], 17.3 µM (active) and 19.5 µM (active); in [13], 21.7 µM (active) and 43.6 µM (active); in [16], 19.5 µM (active). For the same molecule, the Potency entry in test [2], in [5], in [6], in test [10], in test [11] and in test [12] was “inactive” throughout. Moreover, the Potency entry in test [14], in test [15], in test [17], in test [18] and in test [19] was “inactive” each time. Besides, the call in test [3] and in test [7] was inactive.

In the case of `CC(C)(C)NCC(O)c1ccc(O)c(CO)c1` (configuration not stated), the Potency result in [1], in test [2], in test [5], in test [6], in test [8] and in test [9] was “inactive” throughout. The Potency entry in [10], in test [11], in [12], in [13], in test [14] and in test [15] was “inactive” each time. Further, the Potency entry in [16], in test [17], in test [18] and in test [19] was “inactive” each time. In addition, the molecule was classed as inactive in test [3] and in test [7]. Besides, in test [4], the max response was 9.56% (inactive) and 4.37% (inactive).
